Results published in PubChem BioAssay AID588683 (Broad Institute, 2011).
Measured potencies and affinities stand elsewhere. Activity calls are given as the source filed them. How the calls were made is not given here.

What follows are molecules tested against Kelch-like ECH-associated protein 1 (Homo sapiens) + Nuclear factor erythroid 2-related factor 2 (Homo sapiens) (UniProt Q14145+Q16236) (assay: Keap1-Nrf2 protein-protein interaction inhibitors, dose response, biochemical, fluorescence polarization, cherry-picked samples (AID 588683;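 further: Kelch domain of Keap1 binding a fluorescein-labelled 9mer Nrf2 peptide; more negative means stronger inhibition of peptide binding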)). Details: Keap1/Nrf2 peptide fluorescence polarization, plate reader; series mostly up to 26 µM; activity change, negative = inhibition: at the top concentration.
Kelch-like ECH-associated protein 1 (Homo sapiens) + Nuclear factor erythroid 2-related factor 2 (Homo sapiens), sequence (Q14145 whole entry, looked up, the tested form may be a part): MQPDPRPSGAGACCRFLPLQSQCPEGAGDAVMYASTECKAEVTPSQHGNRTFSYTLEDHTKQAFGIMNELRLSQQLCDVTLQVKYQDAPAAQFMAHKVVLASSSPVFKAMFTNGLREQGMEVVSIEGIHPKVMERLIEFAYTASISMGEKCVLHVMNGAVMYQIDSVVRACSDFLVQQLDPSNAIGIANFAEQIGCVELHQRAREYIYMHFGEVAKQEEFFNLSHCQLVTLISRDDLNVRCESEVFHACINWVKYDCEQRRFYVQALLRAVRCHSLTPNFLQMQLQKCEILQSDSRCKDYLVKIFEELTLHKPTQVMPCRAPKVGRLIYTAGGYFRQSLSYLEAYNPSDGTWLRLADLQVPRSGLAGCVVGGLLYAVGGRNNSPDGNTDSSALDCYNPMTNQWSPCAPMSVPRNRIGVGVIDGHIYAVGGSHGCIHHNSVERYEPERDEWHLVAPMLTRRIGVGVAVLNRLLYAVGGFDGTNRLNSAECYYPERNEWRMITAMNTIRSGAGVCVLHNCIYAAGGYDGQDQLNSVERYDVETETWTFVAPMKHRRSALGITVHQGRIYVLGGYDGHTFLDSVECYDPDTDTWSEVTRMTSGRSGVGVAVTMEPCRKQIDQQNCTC
Kelch-like ECH-associated protein 1 (Homo sapiens) + Nuclear factor erythroid 2-related factor 2 (Homo sapiens), sequence (Q16236 whole entry, looked up, the tested form may be a part): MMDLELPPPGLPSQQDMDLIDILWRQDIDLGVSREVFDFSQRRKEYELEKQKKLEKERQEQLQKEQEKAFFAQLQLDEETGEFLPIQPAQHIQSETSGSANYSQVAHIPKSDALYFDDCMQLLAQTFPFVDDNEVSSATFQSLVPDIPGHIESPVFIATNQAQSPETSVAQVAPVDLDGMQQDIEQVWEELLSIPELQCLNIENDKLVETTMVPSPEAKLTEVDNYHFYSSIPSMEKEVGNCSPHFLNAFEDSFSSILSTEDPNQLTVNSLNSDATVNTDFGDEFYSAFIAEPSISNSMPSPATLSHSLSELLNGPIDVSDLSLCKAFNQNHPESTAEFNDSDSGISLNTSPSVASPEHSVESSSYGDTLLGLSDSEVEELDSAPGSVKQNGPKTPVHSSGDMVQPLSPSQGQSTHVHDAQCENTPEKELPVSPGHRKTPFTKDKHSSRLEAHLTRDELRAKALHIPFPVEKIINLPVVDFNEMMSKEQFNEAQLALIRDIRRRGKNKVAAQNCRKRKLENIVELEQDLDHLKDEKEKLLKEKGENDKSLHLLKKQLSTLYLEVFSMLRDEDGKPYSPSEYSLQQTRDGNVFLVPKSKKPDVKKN

Activity change, negative = inhibition, inactive:
CCC1OC23CCCCC2C(C#N)(C(=N)O3)C1(C#N)C#N (stereo unspecified) 1.01%, Cc1ccc(C2C3CN(C(C)C)CC=C3C(C#N)=C(N)C2(C#N)C#N)cc1 (stereo unspecified) -9.88%, N=c1c(C(=O)NC2CCCC2)cc2c(=O)n3ccccc3nc2n1Cc1ccccc1 -5.93%, CCOC(=O)c1c(C)[nH]c(C(=O)COC(=O)c2cccnc2Cl)c1C 9.03%, COC(=O)N/N=C/c1cn(Cc2ccccc2Cl)c2ccccc12 -4.96%, CCCc1nc2oc3cc(OC)ccc3c(=O)c2c(=O)n1Cc1ccco1 -1.14%, COc1ccccc1CNC(=O)c1ccccc1NS(C)(=O)=O -2.84%, Cc1ccc(NC(=S)NCc2ccc(F)cc2)c(C)c1 17%, CC(=O)c1ccc2c(c1)C1C=CCC1C(C(=O)O)N2 (stereo unspecified) -4.16%, Cc1ccc(C2=CC(c3cccs3)n3nnnc3N2)cc1 (stereo unspecified) 2.17%, COC(=O)c1cc(N2CCN(C)CC2)nc2ccccc12 -11.7%, O=C1c2cccc3c(N4CCCCC4)ccc(c23)C(=O)N1c1ccccc1O 72.2%, CCOc1ccc(S(=O)(=O)Nc2cccc(C(=O)NCCCn3ccnc3)c2)cc1 15.2%, COc1ccccc1NC(=O)C(C)OC(=O)C1COc2ccccc2O1 (stereo unspecified) -9.11%, COC(=O)c1cccc(NC(=O)NC(=O)c2ccc(Cl)cc2)c1 -10%, CCOc1ccc(OCCCC(=O)N(CC)CC(=O)Nc2c(F)cccc2F)cc1 1.23%, COc1cc2c3nnc(-c4ccc(F)cc4)c-3cn(Cc3ccc(C)cc3)c2cc1OC 207%, NC(=O)CC(NC(=O)Cc1cccc2ccccc12)c1ccc(NCc2ccccc2)c([N+](=O)[O-])c1 (stereo unspecified) -0.628%, N#Cc1c(SCC(=O)Nc2nncs2)sc2c(O)cc(=O)[nH]c12 -7.37%, O=C(Nc1ccccc1C(=O)N1CCCCCC1)c1ccc(F)cc1 -6.9%, CCC(C)(C)n1nnnc1C(c1cc2ccc(OC)cc2[nH]c1=O)N1CCc2ccccc2C1 (stereo unspecified) 5.63%
